SARS PLpro yeast = SARS-CoV PLP inhibition in yeast. Potency, µM (doses to about 32.9 µM), for inactives: top-dose activity, positive = growth rescue, usual class: activators. S. cerevisiae expressing SARS-CoV PLpro, growth rescue. 330,000 tested, 0.19% active; calls by dose curve; further: 0% is about no effect; nearly all actives have a fitted effect of over 55% in size
Pf growth 96h = P. falciparum growth inhibition at 96 hours; 320,000 tested, 6.9% active; AID 504834; Potency, µM (top dose mostly 28.7 µM), without a hit: at the highest dose activity change, negative = inhibition, actives largely listed as inhibitors; P. falciparum luciferase reporter growth, 96 h; further: on the % scale 0 is the no-effect control and ±100 the full control effect
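Readout is luminescence from an integrated firefly luciferase in P. falciparum. Red cells, 2% hematocrit and 0.05% parasitemia final, were cultured with compound through two parasite generations (96 hours) at 37 C, 5% CO2.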
Sm TGR block = S. mansoni TGR enzyme inhibition. purified TGR, DTNB reduction, TNB absorbance 405 nm. Potency, µM (highest dose often 114 µM), for inactives: at the top dose activity change, negative = inhibition, usual class: inhibitors. 360,000 tested, 3% active. AID 485364; further: on the % scale 0 is the no-effect control and ±100 the full control effect; nearly all actives have a fitted effect of over 60% in size
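Kinetic colorimetric format: TGR-catalysed, NADPH-driven DTNB reduction monitored via TNB absorbance. Enzyme dispensed at 20 nM; compound exposure 15 min at room temperature before reaction start.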
AmpC detergent = inhibitors of E. coli AmpC beta-lactamase with detergent; AmpC hydrolysis of nitrocefin, absorbance 480 nm, 0.01% Triton; 370,000 tested, 0.041% active; AID 485294; P00811; Potency, µM (highest dose often 114 µM), for the others: top-dose activity change, negative = inhibition, usual class: inhibitors;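 further: 0% = no-compound wells and -100% = no-enzyme wells; nearly all actives have a fitted effect of over 25% in size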
Target sequence (P00811 whole entry, looked up): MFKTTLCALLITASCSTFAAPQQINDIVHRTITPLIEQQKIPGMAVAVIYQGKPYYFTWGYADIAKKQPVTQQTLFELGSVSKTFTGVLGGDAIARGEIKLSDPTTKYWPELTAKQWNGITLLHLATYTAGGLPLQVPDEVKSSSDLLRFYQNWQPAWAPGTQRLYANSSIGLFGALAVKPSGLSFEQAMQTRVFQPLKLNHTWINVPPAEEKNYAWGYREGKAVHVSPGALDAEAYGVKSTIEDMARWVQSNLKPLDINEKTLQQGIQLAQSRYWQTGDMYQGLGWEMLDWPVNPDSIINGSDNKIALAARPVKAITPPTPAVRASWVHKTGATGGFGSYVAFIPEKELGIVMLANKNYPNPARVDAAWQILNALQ
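AmpC (5.3 nM in the dispensed reagent) in 20 mM phosphate pH 7.0 with 0.01% (detergent screen) or 0.0001% Triton X-100 was preincubated with compounds for 15 min at room temperature. Nitrocefin was then added from an 800 uM solution, and hydrolysis was followed at 480 nm.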
Pf growth 48h = P. falciparum growth inhibition at 48 hours (one generation); AID 504832; 310,000 tested, 5.9% active; P. falciparum luciferase growth in erythrocytes, 48 h; Potency, µM (titrated, usually from 28.7 µM), for the others: top-dose activity change, negative = inhibition, usual class: inhibitors; further: on the % scale 0 is the no-effect control and ±100 the full control effect
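Read-out is firefly luciferase luminescence from an integrated reporter in P. falciparum, so falling signal marks reduced parasite growth. Infected erythrocytes were at 2% hematocrit and 0.1% parasitemia (final) in Albumax-supplemented RPMI 1640.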
AmpC inh no detg = inhibitors of E. coli AmpC beta-lactamase without detergent. P00811. AmpC nitrocefin hydrolysis, absorbance 480 nm, 0.0001% Triton. Potency, µM (titrated, usually from 57.1 µM), for the others: at the highest dose activity change, negative = inhibition, most hits filed as inhibitors. 330,000 tested, 0.52% active. AID 485341;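 further: plate controls were no compound for no effect and no enzyme for full effect; nearly all actives have a fitted effect of over 20% in size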
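AmpC (5.3 nM in the dispensed reagent) in 20 mM phosphate pH 7.0 with 0.01% (detergent screen) or 0.0001% Triton X-100 was preincubated with compounds for 15 min at room temperature. Nitrocefin was then added from an 800 uM solution, and hydrolysis was followed at 480 nm.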
Numbers without * were called inactive; ? = inconclusive; . = not tested or not shown; [ ] = remark or other dose. In the library only some 12% were active in any assay of this set; here they are far more common. Unless noted, the call rests on the fitted dose curve; in most records, active means well fitted curve in the direction sought with a large enough effect; inconclusive means small, poorly fitted or top-dose-only effect, or another doubt; inactive means no such curve, though single readings can be large; an effect the other way counts as inactive or inconclusive. Potency means the concentration at half of the fitted maximal effect.

SMILES	SARS PLpro yeast	Pf growth 96h	Sm TGR block	AmpC detergent	Pf growth 48h	AmpC inh no detg
COCCCNC(=O)c1ccc(Cn2c(=O)c3ccccc3n(CC(=O)Nc3c(C)cccc3C)c2=O)cc1	.	.	8%	12%	.	.
CC(C)Cn1c(=O)c(-[n+]2ccccc2)c([O-])c2ccccc21	3%	13µM*	-7%	-5%	-4%	-25%
O=C(CCNS(=O)(=O)c1ccc(OC(F)(F)F)cc1)NCCc1c[nH]c2ccccc12	0%	10µM*	4%	3%	?	-3%
Cc1ccc(NC(NC(=O)c2cccnc2)C(Cl)(Cl)Cl)cc1 (stereo not drawn)	-28%	13µM*	-10%	-15%	-22%	-22%
CCOC(=O)c1c(C)c(C(=O)NCc2ccc(OC)cc2)c(C)n1CC	.	.	1%	-5%	.	.
COc1ccc(NCC(=O)n2c(C)c(C)c3ccccc32)cc1	2%	-12%	?	1%	-34%	-23%
COc1ccc(N2C(=O)N(Cc3ccc(C)cc3)c3ccccc3S2(=O)=O)cc1	-9%	?	-1%	-8%	?	-17%
CC(=O)Nc1ccc(C(=O)OCC(=O)NCc2ccc3c(c2)OCO3)cc1	1%	.	.	.	.	-12%
CC(C)N1CCC(N2CCN(CCCc3ccccc3)CC2CCO)CC1 (stereo not drawn)	-1%	?	-2%	5%	?	-29%
CCCn1nc(C(=O)N2CCN(S(=O)(=O)c3ccc(C)c(C)c3)CC2)c2ccccc2c1=O	-2%	?	-7%	-8%	12µM*	7%
COc1ccc(/C=C/C(=O)OCC(=O)NCc2ccco2)cc1OC	-8%	-2%	-6%	?	7%	-20%
O=C(O)c1ccc2c(=O)n3c(nc2c1)/C(=C/c1ccccc1Br)CC3	1%	-6%	-17%	-7%	15%	-2%
COc1ccc(CCN(C)C(=O)COc2ccc(N(C)S(=O)(=O)c3ccc(C)cc3)cc2)cc1OC	-9%	10µM*	-6%	?	9.3µM*	138%
COCc1nn2cc(-c3ccc(C)cc3)nc2s1	.	.	6%	19%	.	.
O=C(CSc1nnc(Cc2ccccc2)n1-c1cccc(Cl)c1)N1CCOCC1	1%	-4%[5.75 µM]	5%	-1%	5%	178%
Cc1nc(-c2cccc(NC(=O)c3cccs3)c2)cs1	-41%	?	0%	-12%	?	-29%
O=C(NN=C1CCCC1)c1cc(-c2ccc(F)cc2)nc2ccccc12	-2%	?	7%	0%	9%	-29%
COC(=O)c1cc2oc(C)cc2n1CC(=O)N1CCCc2ccccc21	3%	6.6µM*	-17%	-3%	?	8%
COc1ccc(-c2csc(NC(=S)NC(=O)c3ccc(S(=O)(=O)N(C)C)cc3)n2)cc1OC	2%	?	-26%	-9%	13µM*	-4%
Cc1ccccc1C(=O)NCC(=O)OC(C)C(=O)NC(C)CCc1ccccc1 (stereo not drawn)	-3%	12µM*	2%	?	?	9%
CCN(CC(=O)Nc1ccc([N+](=O)[O-])cc1OC)CC(=O)NC(C)(C)C	10%	?	-6%	-7%	-10%	41%
COc1ccc(C)cc1NC(=O)NC1CCCCCCC1	2%	?	9%	3%	?	22µM*
COc1ccc(OCC(O)CN2CCC(CN3C(=O)c4cccc5cccc(c45)C3=O)CC2)cc1 (stereo not drawn)	-3%	156%	-3%	-6%	8.3µM*	39%
CN(c1ccccc1)S(=O)(=O)c1ccc(NC(=O)c2cccs2)cc1	0%	-6%	4%	1%	?	-15%[2.29 µM]
O=[N+]([O-])c1nn(-c2ccc(Cl)cc2)n(O)c1=NCc1cccnc1	-57%	-12%	-20%	-14%	-7%	0%
SMILES	SARS PLpro yeast	Pf growth 96h	Sm TGR block	AmpC detergent	Pf growth 48h	AmpC inh no detg
O=C(Nc1nc2ccccc2s1)c1ccc(OCC2CCCO2)cc1 (stereo not drawn)	-12%	0%	0%	-13%	93%	35%
COc1ccc(NC(=S)c2ccncc2)cc1	-15%	10µM*	0%	-7%	14%	-14%
COc1ccccc1N1CCN(Cc2ccc(Br)o2)CC1	8%	.	4%	-2%	21%	13%
Cc1cc(O)c(N)c(C)c1Cl	-2%	?	-25%	-3%	3.3µM*	-26%
COc1cc(CNC(=O)c2cnc3c(-c4cccc(C)c4)c(C)nn3c2C)cc(OC)c1OC	.	.	-2%	-2%	.	.
COc1cc(C(CCN2CCOCC2)c2c(OC)cc(OC)c3c(C)cc(=O)oc23)cc(OC)c1OC (stereo not drawn)	-4%	?	-23%	-6%	13µM*	222%
C[C@@]12C(=O)Nc3ccc(Br)cc3C(=O)N1[C@H]1c3cc(Br)ccc3OC[C@@H]1[C@@H]2c1ccccc1	6%	3.3µM*	-8%	-8%	3.3µM*	-17%
CC[C@@H](C)[C@H](NC(=O)OCc1ccccc1)c1nnc([C@@H](NC(=O)OCc2ccccc2)[C@@H](C)CC)o1	0%	10µM*	11%	-6%	10µM*	-32%
O=C(c1ccc(Cl)c(S(=O)(=O)NCc2ccccc2)c1)N1CCN(c2ccccn2)CC1	-3%	4.7µM*	-21%	?	?	-25%
COc1cc(C(=O)N/N=C(\c2ccccc2)c2ccccn2)cc(OC)c1OC	6%	9.3µM*	-1%	9%	0.93µM*	-11%
COc1cc(OC)c2ccc(=O)oc2c1C(CCN1CCCC(C)C1)c1ccc2c(c1)OCO2 (stereo not drawn)	0%	10µM*	1%	-1%	9.3µM*	49%
O=C(CSc1nnc(CNc2cccc(C(F)(F)F)c2)n1Cc1ccco1)NCc1ccco1	-3%	-25%	-32%	-2%	-27%	-9%
CCCCOc1ccc(C(=O)N/C(=C\c2ccc(Br)cc2)C(=O)NC2CCCCC2)cc1	.	.	-2%	1%	.	.
Cc1cc(Cl)ccc1OCC(=O)N(Cc1sccc1C)C1CCS(=O)(=O)C1 (stereo not drawn)	.	.	9%	0%	.	.
CC(=O)N(CCc1ccccc1)Cc1cc2cc(C)ccc2[nH]c1=O	1%	?	3%	-14%	-4%	19%
CC(C)(C)c1ccc(C(=O)Nc2nnc(C3=COCCO3)o2)cc1	-2%	9.3µM*	-2%	-11%	15µM*	-42%
Cc1c(NC(=O)c2c(F)cccc2F)c(=O)n(-c2ccccc2)n1C	0%	-20%	2%	-11%	8%	-17%
Cc1cccc(/C=C(\C#N)C(=O)Nc2ccccn2)c1	-1%	-1%	8%	0%	13%	-15%
CC(CC(=O)NCC1CCCO1)c1ccccc1 (stereo not drawn)	5%	57%	-21%	-10%	0%	-48%
COc1ccc(-n2c(C)nc3c(cnn3-c3ccc(C)c(C)c3)c2=O)cc1	0%	10µM*	1%	?	.	2%

Compound activity deposited in PubChem by National Center for Advancing Translational Sciences (NCATS).
